The supplement of paper PMC5919970
Where a name gives a salt, the structure may show the parent alone. Over roughly 2,000 compounds, “fractional viability relative to vehicle” has its median near 0.91; the lowest 2% begin near 0.045. Shown is part of a subset that was picked to be rich in the lowest values.

Test system: TYKNU
Assay: fractional viability relative to vehicle; TYKNU is a high-grade serous ovarian cancer line; higher = less growth inhibition
Settings: 72 h
Outline: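 TYKNU control cells or lentiCRISPRv2 knockout derivatives were plated at 500 cells per well in duplicate into drug-stamped 384-well plates holding a ~2100-compound library at 2 or 10 μM. Culture was in RPMI 1640 with 10% FBS at 37 °C in 5% CO2, with 72 h of drug treatment. Viability was measured by Cell Titer Glo luminescence, and the averaged duplicate treatment wells were normalised to duplicate control wells at the same plate position.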

[1] = 2uM, genotype: DNM1L knockout (sgDNM1L #1)
[2] = 2uM, genotype: sgCTRLA1 (non-targeting control)
[3] = 10uM, genotype: DNM1L knockout (sgDNM1L #1)
[4] = 10uM, genotype: sgCTRLA1 (non-targeting control)

| SMILES | fractional viability [1] | fractional viability [2] | fractional viability [3] | fractional viability [4] |
| --- | --- | --- | --- | --- |
| CCC[C@H](NC(=O)/C(C#N)=C/c1cccc(Br)n1)c1ccccc1 [Degrasyn (WP1130)] | 0.0738 | 0.0639 | 0.0286 | 0.026 |
| N#C/C(=C\c1ccc(O)c(O)c1)C(=O)NCc1ccccc1 [AG-490 (Tyrphostin B42)] | 0.921 | 1.01 | 0.84 | 0.99 |
| C[C@H](NC(=O)/C(C#N)=C/c1cccc(Br)n1)c1ccccc1 | 0.9 | 0.999 | 0.0615 | 0.0707 |
| O=C(Nc1cccc(Cl)c1)Nc1ncc(CCNc2ncnc3ccsc23)s1 [SNS-314 Mesylate] | 0.705 | 0.722 | 0.644 | 0.404 |
| O=C(c1ccc(C(=O)N2CCC(N3CCCC3)CC2)c(Nc2ccccc2)c1)N1CCC(N2CCCC2)CC1 | 0.857 | 1 | 0.708 | 0.973 |
| O=C(c1cncc(Br)c1)N1CCC(N2CCCC2)CC1 | 0.816 | 0.901 | 0.828 | 0.765 |
| O=C(c1ccc(Nc2nccc(-c3cc4ccccc4s3)n2)cc1)N1CCC(N2CCCC2)CC1 [IKK-16 (IKK Inhibitor VII)] | 0.942 | 0.839 | 0.0381 | 0.0277 |
| NC[C@H](O)c1ccc(O)c(O)c1 [Noradrenaline bitartrate monohydrate] | 0.847 | 0.96 | 0.592 | 0.84 |
| O=C(/C=C/C=C/c1ccc2c(c1)OCO2)N1CCCCC1 [Piperine] | 0.998 | 1.08 | 0.915 | 1.03 |
| O=C(O)Cc1ccccc1Nc1c(Cl)cccc1Cl [Diclofenac Sodium] | 1.12 | 0.938 | 0.917 | 0.967 |
| O=C(O)Cc1ccccc1Nc1c(Cl)cccc1Cl [Diclofenac Potassium] | 1.17 | 1.13 | 0.876 | 1.07 |
| O=C(O)Cc1ccccc1Nc1c(Cl)cccc1Cl [Diclofenac Diethylamine] | 1 | 1.03 | 0.893 | 1.14 |
| CN(C)c1ccc(-c2nc3ncc(Cl)c(N4CCN(CC(=O)Nc5nccs5)CC4)c3[nH]2)cc1 | 1.15 | 0.937 | 0.395 | 0.714 |
| O=C1c2c(O)cc(O)cc2OC(c2ccc(O)c(O)c2)C1O (stereo not drawn) [Taxifolin (Dihydroquercetin)] | 1.04 | 1.15 | 0.951 | 1.06 |
| COc1cccc(-c2cc(F)ccc2C2Cc3nc(N)nc(C)c3C(=O)N2)n1 (stereo not drawn) | 0.241 | 0.191 | 0.227 | 0.201 |
| COc1ccc(-c2cc3c(C)nc(N)nc3n([C@H]3CC[C@H](OCCO)CC3)c2=O)cn1 | 0.141 | 0.165 | 0.0585 | 0.0406 |
| CCN1C[C@H](C)n2c(c(O)c3c(=O)n(Cc4ccc(F)c(Cl)c4)nc(C(=O)NC)c32)C1=O | 1.07 | 1.2 | 0.793 | 1.12 |
